Assay in all cases: NCI-60 one-dose screen, 48 h (100 = growth as untreated, 0 = no growth, -100 = all killed)
Common to all, as to settings: 10 µM unless noted

In experiment [1] the test system is HCT-15 colon.
For experiment [2], the system named is HT29 colon.
Experiment [3] deals with SNB-75 CNS.
Experiment [4] has as its system SNB-19 CNS.
Experiment [5] deals with U251 CNS.
For experiment [6], the system named is PC-3 prostate.
In experiment [7] the test system is SK-MEL-5 melanoma.
For experiment [8], the system named is UACC-62 melanoma.
The test system of experiment [9] is LOX IMVI melanoma.
Experiment [10] deals with SK-MEL-28 melanoma.

Structures are written as SMILES. Compounds without any hit were thinned out: in the full panel of roughly 83,000, 20% have a hit.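 Interpretation: 100, growth as untreated; towards 0, rising growth inhibition; 0, no net growth; 0 to -100, cell death. Compounds scoring below 10 were considered active.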 Unmarked numbers belong to inactive results. The source made the active and inactive calls.

Turning to `COc1ccc2c(c1)c(CC(=O)[Se]CCC#N)c(C)n2C(=O)c1ccc(Cl)cc1`, the growth in experiment [1] is -64.7% (active); in [2], -31.2% (active); in experiment [3] it was -30.1% (active); in [4] it was -45.2% (active); in [5] it was 1.11% (active); in [6] it was 17.4%. For the same molecule, the growth in experiment [7] was -73.4% (active); in experiment [8], 41.3%; in [9], -50.4% (active); in experiment [10], -1.32% (active).
Consider `Cc1ccc(NC(=S)NNC(=S)Nc2ccc(C)cc2)cc1`, for which the growth in [1] is 96.7%; in experiment [2], 105%; in experiment [3], 96.1%; in [4], 98.5%; in experiment [5], 106%; in experiment [6], 101%. Further, the growth in [7] was 102%; in [8] it was 98.6%; in experiment [9], 115%; in experiment [10] it was 105%.
For `Cc1c(Cl)cccc1S(=O)(=O)Nc1ccc2c(c1)C(=O)N(C1CCC(=O)NC1=O)C2=O` (stereo not given), the growth in [1] was 24%; in [2] it was 105%; in experiment [3] it was 77.4%; in experiment [4], 82.9%; in experiment [5], 95.6%; in experiment [6], 95.4%. For the same molecule, the growth in [7] is 100%; in experiment [9] it was 122%.
In the case of `C#CCn1cccc1CNc1ccc(OC)cc1`, the growth in [1] was -79.2% (active); in experiment [2], -50.4% (active); in experiment [3], -79.9% (active); in [4] it was -90.1% (active); in experiment [5] it was -74.6% (active); in experiment [6], -93.3% (active). The growth in experiment [7] is -6.24% (active); in experiment [9], -84.8% (active); in experiment [10], -48.9% (active).
As to `COc1ccc(COc2ccc(/C=C3\C(=O)Nc4ccccc43)cc2OC)cc1`, the growth in [1] is 105%; in experiment [2], 108%; in [3] it was 97.4%; in experiment [4], 97.3%; in experiment [5] it was 109%; in experiment [6] it was 95.8%. Also, the values for the growth in [7], in experiment [9] and in experiment [10] were 108%, 96.6% and 107%, respectively.
As to `CC(=O)Nc1cccc(Nc2nc(N[C@H](C)c3ccccc3)c3ccccc3n2)c1`, the growth is 41.5% in experiment [1]; 41.1% in [2]; 30.6% in experiment [3]; 74% in experiment [4]; 74.4% in experiment [5]; 45.5% in experiment [6]. The growth in experiment [7] is 38.8%; in experiment [8], 65.5%; in experiment [9] it was 45.6%; in [10], 74.6%.
For `Cc1cccc2c3c(sc12)C(c1ccc(Cl)cc1)c1c(nc(CC(=O)Nc2ccccc2)[nH]c1=O)O3` (stereo not given), the growth in [1] was 47.5%; in [2] it was 73.6%; in [3], 30.8%; in [4], 64.5%; in experiment [5], 54.2%; in [6] it was 43.3%. In addition, the growth was 91.7% in experiment [7], 27% in experiment [8], 56.1% in [9] and 56.5% in [10].
As to `CC1(C)CC[C@]2(C(=O)N3CCOCC3)CC[C@]3(C)C(=CC[C@@H]4[C@@]5(C)C/C(=C/c6ccccn6)C(=O)C(C)(C)[C@@H]5CC[C@]43C)[C@@H]2C1`, the growth in experiment [1] was 52.1%; in experiment [2] it was 56.3%; in [3], 34.1%; in [4] it was 88%; in experiment [5], 80.7%; in experiment [6], 20.9%. Besides, the growth in experiment [7] is 69.3%; in experiment [9] it was 55.9%; in experiment [10] it was 86.1%.
Take `O=c1[nH]c(Sc2sc3ccc(Cl)cc3c2CBr)nc(=S)[nH]1`: the growth was 21.2% in experiment [1]; 91.4% in experiment [2]; 54% in experiment [3]; 60.7% in [4]; 38.7% in [5]; 26.4% in [6]. Moreover, the growth in experiment [7] is 35.1%; in experiment [8] it was 1.82% (active); in experiment [9], 25.9%; in experiment [10], 28.4%.
For the molecule `CN(C)CCNC(=O)c1ccc(-c2nc3ccc4[nH]ncc4c3c3c2COCC3)cc1`, the growth in experiment [1] was 84.7%; in experiment [2], 16.7%; in experiment [3], -30.1% (active); in experiment [4], 6.94% (active); in experiment [5] it was 5.37% (active); in experiment [6] it was 0.378% (active). For the same molecule, the results for the growth in [7], in experiment [9] and in [10] were 3.57% (active), -72.4% (active) and -6.13% (active), respectively.
Regarding `COc1ccc(/C=N/NC(=O)c2cn(C3CC3)c3c(OC)c(N4CC5CCCNC5C4)c(F)cc3c2=O)cc1` (stereo not given), the growth is 47.6% in experiment [1]; 32.4% in experiment [2]; 93.1% in experiment [3]; 96.6% in [4]; 89.4% in experiment [5]; 87.1% in experiment [7]. Also, the growth is 100% in experiment [8], 19.6% in experiment [9] and 92.8% in experiment [10].
Turning to `CC1(COc2ccc3ncc(C#Cc4cncc(C(=O)Nc5cccc(C(F)(F)F)c5)c4)n3n2)COC1`, the growth was 86.1% in [1]; 82.1% in experiment [2]; 63% in [3]; 82.8% in experiment [4]; 91.3% in experiment [5]; 95.5% in [6]. For the same molecule, the growth in experiment [7] is 79.4%; in experiment [9] it was 65.6%; in experiment [10], 86.8%.
Turning to `Cc1ccc(N2C(=O)/C(=C/C=C/c3ccco3)SC2=S)cc1`, the growth in [1] was 88.4%; in experiment [2], 102%; in [3] it was 98.1%; in [4], 92.4%; in experiment [5], 93.8%; in [6], 73.3%. In addition, the growth in [8] is 89%; in experiment [9], 96.2%; in [10], 95.8%.
In the case of `CN1CCN(c2ccc(/C=N/Nc3nc4ccccc4c(=O)n3-c3ccccc3)cc2)CC1`, the growth is 99.2% in [1]; 100% in [2]; 95.5% in experiment [3]; 105% in experiment [4]; 102% in experiment [5]; 93.2% in [6]. Also, the growth in experiment [7] was 92.4%; in experiment [9] it was 122%; in experiment [10], 103%.
Regarding `O=S(=O)(NCCNc1nccc(-n2cnc3ccccc32)n1)c1ccc(Br)cc1`, the growth in experiment [1] is 95.7%; in [2], 97.2%; in experiment [3] it was 74.1%; in experiment [4], 101%; in [5], 98.6%; in [6], 93.8%. In addition, the growth is 89.1% in experiment [7], 99.1% in experiment [9] and 108% in experiment [10].
In the case of `O=C1C(c2ccccc2)=C(N2CCc3ccccc32)OC1(Cl)Cl`, the growth in [1] is 21.1%; in experiment [2] it was 37.4%; in [3], 74.3%; in experiment [4] it was 84.9%; in experiment [5], 85.8%; in experiment [7] it was 99.8%. Further, the values for the growth in [8], in experiment [9] and in experiment [10] were 81.4%, 56.7% and 31.8%, respectively.
`Cc1ccc(C(=O)NN2C(=O)/C(=C/C=C/c3ccco3)SC2=S)cc1`: the growth in experiment [1] is 91.6%; in experiment [2], 110%; in [3], 94.5%; in experiment [4], 94.9%; in [5], 98.7%; in experiment [6], 92.2%. Also, the growth in experiment [8] is 85.3%; in experiment [9] it was 99.7%; in experiment [10] it was 94.4%.
Turning to `COc1cc(OC)c(S(N)(=O)=O)cc1C(=O)/C=C/c1ccc(C)cc1`, the growth was 6.96% (active) in [1]; 9.47% (active) in experiment [2]; 1.82% (active) in [3]; 33.3% in experiment [4]; 14.5% in [5]; 19.1% in [6]. Also, the figures for the growth in [8], in experiment [9] and in experiment [10] were 33.8%, 1.84% (active) and 58.7%, respectively.
On to `COc1ccc2c(c1)Oc1nc(N)c(C#N)c(N)c1C2Sc1ccc(C)cc1` (stereo not given), for which the growth is -82.5% (active) in [1]; -26.8% (active) in [2]; 88.7% in experiment [3]; 7.65% (active) in experiment [4]; 0.124% (active) in [5]; -25.1% (active) in experiment [7]. Further, the values for the growth in [8], in [9] and in experiment [10] were 9.86% (active), -98.4% (active) and -25.9% (active), respectively.
As for `Cc1cc(C)c(N2C(=O)CC(Nc3ccc(Cl)cc3Cl)C2=O)c(C)c1` (stereo not given), the growth in experiment [1] was 102%; in experiment [2] it was 107%; in experiment [3] it was 93%; in [4], 98.5%; in experiment [5], 104%; in experiment [6] it was 94.8%. Besides, the results for the growth in experiment [7], in [9] and in [10] were 103%, 96% and 102%, respectively.
In the case of `Cc1cc(-c2ccc(Cl)cc2)n(Cc2nnc(SCC(=O)Nc3ccc(S(N)(=O)=O)cc3)n2C2CCCCC2)n1`, the growth in experiment [1] is 98.4%; in experiment [2], 108%; in experiment [3], 118%; in [4], 97.6%; in experiment [5], 101%; in [6], 101%. Further, the growth is 100% in experiment [7], 101% in [9] and 106% in experiment [10].
Take `Cn1ccnc1C(=O)/C=C/C=C/c1ccc(C(=O)Nc2ccc(F)cc2)cc1`: the growth was -36.8% (active) in experiment [1]; 0.045% (active) in experiment [2]; 51.7% in experiment [3]; 39.6% in experiment [4]; -1.47% (active) in [5]; 41.8% in experiment [6]. Besides, the results for the growth in [7], in experiment [9] and in [10] were 30.4%, -65.7% (active) and 39.7%, respectively.
For the molecule `CN1CCC(n2cc(Nc3ncc4c(=O)n(-c5c(Cl)cccc5Cl)cc(Br)c4n3)cn2)CC1`, the growth in [1] was 17.1%; in experiment [2], 6.54% (active); in experiment [3], 17.1%; in [4], 41.7%; in [5] it was 27.6%; in experiment [6], 51.3%. Besides, the growth was 11.9% in experiment [9] and 63.4% in experiment [10].
In the case of `COC(=O)c1[nH]nc2c1C1(C(=O)c3cccc4cccc1c34)C(C#N)=C(N)O2` (stereo not given), the growth in [1] was 99.4%; in experiment [2], 105%; in experiment [3] it was 80.4%; in experiment [4], 97.2%; in experiment [5] it was 105%; in experiment [6] it was 83.9%. In addition, the growth was 98.6% in experiment [7], 97.7% in experiment [9] and 112% in experiment [10].
With `COc1ccccc1-n1cc(C#N)c(N)c1C(=O)c1ccc(C)cc1`, the growth in experiment [1] was 47.1%; in experiment [2] it was 73.7%; in [3], 82%; in experiment [4], 77.1%; in [5] it was 79.4%; in [7] it was 92%. Moreover, the growth is 22.2% in experiment [8], 80.1% in experiment [9] and 73.9% in experiment [10].
For the molecule `NS(=O)(=O)c1ccc(Nc2cc(-c3ccccc3)nc(SCC(=O)c3ccccc3)n2)cc1`, the growth was 99.4% in experiment [1]; 106% in [2]; 91.6% in [3]; 91.7% in experiment [4]; 100% in [5]; 98.4% in [6]. For the same molecule, the growth in [7] was 98.6%; in [9], 97.8%; in [10], 104%.
On to `Cc1cc(C)cc(C(=O)Nc2cccc(C#Cc3cccc4[nH]nc(N)c34)c2)c1`, for which the growth in experiment [1] is 33.8%; in experiment [2], 41.7%; in [3] it was 40.3%; in [4] it was 99.5%; in experiment [5], 72.2%; in experiment [6], 33.6%. Further, the growth in experiment [8] is 60.5%; in experiment [9] it was 43.2%; in experiment [10] it was 72%.
Regarding `CNCc1cccc2c1OCCCCCCC(C)(O)CC(C)(C)S(=O)(=O)c1ccc(cc1)-c1cnc(N)c(n1)C(=O)N2` (stereo not given), the growth in experiment [1] is -20.6% (active); in experiment [2], -8.67% (active); in experiment [3], 84%; in [4], 33%; in experiment [5], -70.9% (active); in experiment [6] it was 16%. The growth in [8] was 1.85% (active); in experiment [9], -59.4% (active); in [10] it was 13.5%.

(Values after PubChem BioAssay (NCI).)
